Some compounds were tested as several samples or in several runs, with calls that do not always agree. Active and inactive are the calls of the source. The calls were made as follows: active = hit-call score of the fitted dose curve at least 0.9, where 1 is the maximum; inactive = score below 0.9.
Columns and labels:
[1] = read-out: Monokine induced gamma interferon (MIG), CXCL9 (gene 4283); experiment: BSK_BE3C_MIG: BioMAP Diversity Plus: BE3C Assay for Monokine induced gamma interferon (MIG) Biomarker Activity (AID 2283035); settings: primary human bronchial epithelial cells; actives raise or lower the signal;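 as to outcome: MIG protein measured by ELISA in BE3C cultures after 24 h of dosing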
Procedure, shortened: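 Primary human bronchial epithelial cells treated for 24 h; MIG levels measured by ELISA, fitted bidirectionally versus DMSO. Parallel SRB total-protein staining assessed cytotoxicity.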

[2] = read-out: Transforming growth factor beta 1 (TGFb1), TGFB1 (gene 7040); experiment: BSK_BE3C_TGFb1: BioMAP Diversity Plus: BE3C Assay for Transforming growth factor beta 1 (TGFb1) Biomarker Activity (AID 2283036;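 as to outcome: TGF-b1 protein level measured by ELISA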); settings: primary human bronchial epithelial cells; actives raise or lower the signal
Procedure, shortened: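 Primary human lung bronchial epithelial cells; compound exposure 24 h; TGF-b1 by ELISA; bidirectional fit, DMSO baseline. Parallel SRB total-protein staining for cytotoxicity.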

[3] = read-out: Plasminogen activator inhibitor-1 (PAI1), SERPINE1 (gene 5054); experiment: BSK_BE3C_PAI1: BioMAP Diversity Plus: BE3C Assay for Plasminogen activator inhibitor-1 (PAI1) Biomarker Activity (AID 2283037); settings: primary human bronchial epithelial cells; actives raise or lower the signal
Procedure, shortened: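 Primary human lung bronchial epithelial cells; chemical dosing; 24 h; PAI-1 measured by ELISA; bidirectional fit referenced to DMSO as negative control.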

[4] = read-out: urokinase plasminogen activator (uPA), PLAU (gene 5328); experiment: BSK_BE3C_uPA: BioMAP Diversity Plus: BE3C Assay for urokinase plasminogen activator (uPA) Biomarker Activity (AID 2283038); settings: primary human bronchial epithelial cells; actives raise or lower the signal;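 also: uPA protein level quantified by ELISA in cell cultures; uPA read one day after compound addition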
Procedure, shortened: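 Using confluent primary human lung bronchial epithelial cultures, we dosed chemicals, waited 24 h, then ran a uPA ELISA, fitting bidirectionally against DMSO.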

[5] = read-out: Urokinase-type plasminogen activator receptor (uPAR), PLAUR (gene 5329); experiment: BSK_BE3C_uPAR: BioMAP Diversity Plus: BE3C Assay for Urokinase-type plasminogen activator receptor (uPAR) Biomarker Activity (AID 2283039); settings: primary human bronchial epithelial cells; actives raise or lower the signal;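 as to outcome: cells exposed to compound for one day before measurement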
Procedure, shortened: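 Human bronchial epithelial primary cells; chemical exposure 24 h; uPAR by ELISA; bidirectional fit vs DMSO control.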

[6] = read-out: Interleukin-6 (IL6), IL6 (gene 3569); experiment: BSK_CASM3C_IL6: BioMAP Diversity Plus: CASM3C Assay for Interleukin-6 (IL6) Biomarker Activity for (AID 2283040); settings: primary human coronary artery smooth muscle cells; actives raise or lower the signal
[7] = read-out: Tissue plasminogen activator (tPA), PLAT (gene 5327); experiment: BSK_BE3C_tPA: BioMAP Diversity Plus: BE3C Assay for Tissue plasminogen activator (tPA) Biomarker Activity (AID 2283041); settings: primary human bronchial epithelial cells; actives raise or lower the signal;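 as to outcome: tPA level quantified by ELISA one day after compound addition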
Procedure, shortened: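 Primary human lung bronchial epithelial cultures receive test chemical; after 24 h, tPA is quantified by ELISA, and gain or loss of signal is fitted bidirectionally relative to DMSO baseline.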

[8] = read-out: Interleukin-8 (IL8), CXCL8 (gene 3576); experiment: BSK_CASM3C_IL8: BioMAP Diversity Plus: CASM3C Assay for Interleukin-8 (IL8) Biomarker Activity (AID 2283042); settings: primary human coronary artery smooth muscle cells; actives raise or lower the signal;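 also: IL-8 protein level quantified by ELISA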
[9] = read-out: Human Leukocyte Antigen - DR isotype (HLADR), HLA-DRA (gene 3122); experiment: BSK_CASM3C_HLADR: BioMAP Diversity Plus: CASM3C Assay for Human Leukocyte Antigen - DR isotype (HLADR) Biomarker Activity (AID 2283043); settings: primary human coronary artery smooth muscle cells; actives raise or lower the signal;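 also: cell-surface HLA-DR protein level quantified by ELISA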
[10] = read-out: Macrophage colony-stimulating factor (MCSF), CSF1 (gene 1435); experiment: BSK_CASM3C_MCSF: BioMAP Diversity Plus: CASM3C Assay for Macrophage colony-stimulating factor (MCSF) Biomarker Activity (AID 2283044); settings: primary human coronary artery smooth muscle cells; actives raise or lower the signal;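 also: M-CSF protein amount quantified by ELISA after 24 h exposure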

## O=[N+]([O-])c1ccc(O)c([N+](=O)[O-])c1
[1]
  outcome: inactive
[2]
  outcome: inactive
[3]
  AC50: 30.5 µM (active)
[4]
  outcome: inactive
[5]
  outcome: inactive
[6]
  outcome: inactive
[7]
  outcome: inactive
[8]
  outcome: inactive
[9]
  outcome: inactive
[10]
  outcome: inactive

## CCOP(=S)(OCC)Oc1ccc(S(C)=O)cc1 (centres undefined)
[1]
  outcome: inactive
[2]
  outcome: inactive
[3]
  outcome: inactive
[5]
  outcome: inactive
[6]
  outcome: inactive
[7]
  outcome: inactive
[8]
  outcome: inactive
[9]
  outcome: inactive
[10]
  outcome: inactive

## OCc1ccco1
[1]
  outcome: inactive
[2]
  outcome: inactive
[3]
  outcome: inactive
[5]
  outcome: inactive
[6]
  outcome: inactive
[8]
  outcome: inactive
[9]
  outcome: inactive
[10]
  outcome: inactive

## ClC1(Cl)C2(Cl)C3(Cl)C4(Cl)C(Cl)(Cl)C5(Cl)C3(Cl)C1(Cl)C5(Cl)C24Cl (centres undefined)
[1]
  outcome: inactive
[2]
  outcome: inactive
[3]
  outcome: inactive
[5]
  outcome: inactive
[6]
  outcome: inactive
[8]
  outcome: inactive
[9]
  outcome: inactive
[10]
  outcome: inactive

## Oc1c(I)cc(I)cc1I
[1]
  outcome: inactive
[2]
  outcome: inactive
[3]
  AC50: 1.83 µM (active)
[5]
  AC50: 2.31 µM (active)
[6]
  outcome: inactive
[8]
  outcome: inactive
[9]
  outcome: inactive
[10]
  outcome: inactive

## CC(=O)C(Cl)C(=O)N(C)C (centres undefined)
[1]
  outcome: inactive
[2]
  outcome: inactive
[3]
  outcome: inactive
[5]
  outcome: inactive
[6]
  outcome: inactive
[7]
  AC50: 20 µM (active)
[8]
  outcome: inactive
[9]
  AC50: 10.1 µM (active)
[10]
  AC50: 16.3 µM (active)

## COC[C@H](C)N(C(=O)CCl)c1c(C)csc1C
[1]
  outcome: inactive
[2]
  outcome: inactive
[3]
  outcome: inactive
[5]
  outcome: inactive
[6]
  outcome: inactive
[7]
  outcome: inactive
[8]
  outcome: inactive
[9]
  outcome: inactive
[10]
  outcome: inactive

## CC(=O)OC(c1ccccc1)C(Cl)(Cl)Cl (centres undefined)
[1]
  outcome: inactive
[3]
  outcome: inactive
[5]
  outcome: inactive
[6]
  outcome: inactive
[8]
  outcome: inactive
[9]
  outcome: inactive
[10]
  outcome: inactive

## O=C(O)CCC(F)(C(F)(F)F)C(F)(F)F
[1]
  outcome: inactive
[3]
  outcome: inactive
[4]
  outcome: inactive
[5]
  outcome: inactive
[6]
  outcome: inactive
[8]
  outcome: inactive
[9]
  outcome: inactive
[10]
  AC50: 23.9 µM (active)
  outcome: inactive

## Oc1cccc2cccnc12
[1]
  AC50: 5.47 µM (active)
[2]
  AC50: 5.43 µM (active)
[3]
  AC50: 3.45 µM (active)
[5]
  AC50: 4.95 µM (active)
[6]
  outcome: inactive
[8]
  outcome: inactive
[9]
  AC50: 3.97 µM (active)
[10]
  outcome: inactive

## O=S(=O)(c1ccc(Cl)cc1)c1ccc(Cl)cc1
[1]
  outcome: inactive
[2]
  outcome: inactive
[3]
  outcome: inactive
[5]
  outcome: inactive
[6]
  outcome: inactive
[8]
  outcome: inactive
[9]
  outcome: inactive
[10]
  outcome: inactive

## CCC(C)(C)c1ccc(O)c(C(C)(C)CC)c1
[1]
  AC50: 36 µM (active)
[2]
  AC50: 20 µM (active)
[3]
  AC50: 31.4 µM (active)
[5]
  AC50: 36.6 µM (active)
[6]
  AC50: 29.4 µM (active)
[8]
  AC50: 38.7 µM (active)
[9]
  AC50: 16.4 µM (active)
[10]
  AC50: 28.9 µM (active)

## ClC1=C(Cl)[C@]2(Cl)[C@H]3[C@H]([C@H]4C=C[C@H]3C4)[C@@]1(Cl)C2(Cl)Cl
[1]
  outcome: inactive
[2]
  AC50: 3.12 µM (active)
[3]
  AC50: 3.97 µM (active)
[5]
  outcome: inactive
[6]
  outcome: inactive
[8]
  outcome: inactive
[9]
  AC50: 5.83 µM (active)
[10]
  outcome: inactive

## CCSC(C)CC1CC(=O)C(C(CC)=NOC/C=C/Cl)=C(O)C1 (centres undefined)
[1]
  outcome: inactive
[2]
  outcome: inactive
[3]
  outcome: inactive
[5]
  outcome: inactive
[6]
  outcome: inactive
[8]
  outcome: inactive
[9]
  outcome: inactive
[10]
  outcome: inactive

## O=C(OC1CCCCC1)c1ccccc1C(=O)OC1CCCCC1
[1]
  outcome: inactive
[2]
  outcome: inactive
[3]
  outcome: inactive
[5]
  outcome: inactive
[6]
  outcome: inactive
[8]
  outcome: inactive
[9]
  outcome: inactive
[10]
  outcome: inactive

## CC(C)(C)c1cc(O)ccc1O
[1]
  outcome: inactive
[2]
  outcome: inactive
[3]
  AC50: 14 µM (active)
[5]
  outcome: inactive
[6]
  outcome: inactive
[8]
  outcome: inactive
[9]
  AC50: 20 µM (active)
[10]
  AC50: 20 µM (active)

## CCNc1nc(NC(C)(C)C)nc(SC)n1
[1]
  outcome: inactive
[2]
  outcome: inactive
[3]
  outcome: inactive
[5]
  outcome: inactive
[6]
  outcome: inactive
[8]
  outcome: inactive
[9]
  outcome: inactive
[10]
  outcome: inactive

## COC(=O)Cc1ccccc1
[1]
  outcome: inactive
[3]
  outcome: inactive
[4]
  outcome: inactive
[5]
  outcome: inactive
[6]
  outcome: inactive
[8]
  outcome: inactive
[9]
  outcome: inactive
[10]
  outcome: inactive

From PubChem BioAssay (EPA / NIEHS)
